The values below come from PubChem BioAssay (Tox21).

Molecules are shown by their SMILES. Unmarked numbers belong to inactive results. Inconclusive results are not listed. Active and inactive are the calls of the source. Unless noted, calls come from the whole dose curve; as a rule, active = well fitted curve in the direction sought with a large enough effect in the repeat runs; inconclusive = weak or mixed curves; inactive = no such curve, though single readings can be large; an effect the other way counts as inactive or inconclusive.

Assay [1] can be described thus: qHTS assay for small molecule agonists of the p53 signaling pathway (AID 651631; calls by dose curve; note: nearly all actives have a fitted effect of over 15% in size). In outline: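 Beta-lactamase reporter activity under p53 response elements was quantified in HCT-116 cells by FRET fluorescence, following 16 h incubation with test compounds at 37 °C and 2 h substrate development at room temperature.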
A general note: In qHTS, concentration-response curves come from the screen itself.

Assay [2] is described as follows: qHTS assay for small molecules that induce genotoxicity in human embryonic kidney cells expressing luciferase-tagged ATAD5 (AID 651632). Note: nearly all actives have a fitted effect of over 15% in size. In outline:
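Luminescence read-out: after 16 hr compound exposure at 37C, ATAD5-luciferase HEK293T cells received Amplite, 30 min RT, then CCD imaging. A rise in signal marks genotoxic stress.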

Assay [3] in a line: qHTS assay for small molecule agonists of the p53 signaling pathway - cell viability (AID 651633; calls by dose curve;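 note: p53RE-bla HCT reporter cells with a stable beta-lactamase p53 reporter; series mostly up to about 83 µM; nearly all actives have a fitted effect of over 30% in size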). In outline: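 p53RE-bla cells were treated with compound for 16 hours at 37 C. Cytotoxicity was then measured as CellTiter-Glo luminescence after 30 min at room temperature.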
Assay [4] is described as follows: qHTS assay for small molecules that induce genotoxicity in human embryonic kidney cells expressing luciferase-tagged ATAD5 - cell viability (AID 651634; calls by dose curve; note: nearly all actives have a fitted effect of over 25% in size). In outline: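 HEK293T ATAD5-luc cells, 2,000/well; compound 15.5 hr, 37C/5% CO2; CellTiter-Fluor 30 min, 37C; fluorescence read.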
Assay [5] is described as follows: qHTS assay for small molecule disruptors of the mitochondrial membrane potential - cell viability (AID 720634; calls by dose curve; note: nearly all actives have a fitted effect of over 20% in size; note: potency is the fitted concentration of half-maximal effect). In outline: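 Luminescence from CellTiter-Glo (ATP content) gave viability in HepG2 cells, read in the same wells as the MMP dye assay after 1 hr compound exposure at 37 C.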
Assay [6] in a line: qHTS assay to test for compound auto fluorescence at 590 nm (red) in HepG2 cells (AID 720674). The gist of the method:
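Seeding: 2,000 HepG2 cells/well, MEM/10% FBS, overnight 37 C. Dosing: compound vs DMSO. Incubation: 1 hr, 37 C, 5% CO2. Read: fluorescence 540 ex/590 em, Rose Bengal sodium as red reference.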

Assay [7] in a line: qHTS assay to test for compound auto fluorescence at 535 nm (green) in HepG2 cells (AID 720675).
Assay [8] in a line: qHTS assay to test for compound auto fluorescence at 460 nm (blue) in HEK293 cells (AID 720678). The gist of the method: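 Intrinsic compound fluorescence is recorded in live HEK293 cultures after overnight incubation at 37C, 5% CO2, using excitation 405 nm and emission 460 nm. Values are referenced to triamterene.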
Assay [9] can be described thus: qHTS assay to test for compound auto fluorescence at 590 nm (red) in HEK293 cells (AID 720679). In outline: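 Red autofluorescence, HEK293 cells: 2,000 cells/well; attach 4-5 hr 37C; add 23 nL cpd or DMSO; incubate o/n 37C 5% CO2; read Ex540/Em590; Rose Bengal sodium reference.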
Assay [10] can be described thus: qHTS assay to test for compound auto fluorescence at 535 nm (green) in HEK293 cells (AID 720680).
The nature of assay [11]: qHTS assay to test for compound auto fluorescence at 460 nm (blue) in HEK293 cell free culture (AID 720681). The gist of the method: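 Compounds were added to cell-free DMEM with 10% FBS and fluorescence read directly. The blue channel used 405 nm excitation and 460 nm emission, with triamterene as the reference fluorophore.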
The nature of assay [12]: qHTS assay to test for compound auto fluorescence at 535 nm (green) in HEK293 cell free culture (AID 720682). The gist of the method: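 Each library compound, or DMSO control, is added by pintool to medium alone, comprising DMEM and 10% FBS. Emission at 535 nm following 485 nm excitation is quantified against fluorescein.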
The nature of assay [13]: qHTS assay to test for compound auto fluorescence at 590 nm (red) in HEK293 cell free culture (AID 720683). The gist of the method: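 Cell-free wells of DMEM with 10% FBS received compound, and intrinsic fluorescence was read at excitation/emission 540/590 nm. Values expressed as equivalence to Rose Bengal sodium.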
The nature of assay [14]: qHTS assay to test for compound auto fluorescence at 590 nm (red) in HepG2 cell free culture (AID 720684). The gist of the method:
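Auto fluorescence equivalency versus Rose Bengal sodium, red channel Ex/Em 540/590 nm; compounds in cell-free MEM/10% FBS; DMSO vehicle control.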

Assay [15] is described as follows: qHTS assay to test for compound auto fluorescence at 460 nm (blue) in HepG2 cell free culture (AID 720685). The gist of the method:
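Cell-free plates of MEM plus 10% FBS received 23 nL compound or DMSO vehicle; blue-channel (405/460 nm) intensity scored against triamterene as reference fluorophore.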

The nature of assay [16]: qHTS assay to test for compound auto fluorescence at 535 nm (green) in HepG2 cell free culture (AID 720686).
Assay [17] in a line: qHTS assay to test for compound auto fluorescence at 460 nm (blue) in HepG2 cells (AID 720687). The gist of the method:
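HepG2 cells in MEM with 10% FBS, attached overnight at 37 C, were exposed to compound or DMSO for 1 hr at 37 C, 5% CO2. Blue fluorescence was read at 405/460 nm, with triamterene as reference fluorophore.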

For assay [18], the target named is Glucocorticoid receptor (Homo sapiens) (UniProt P04150). The assay is described as follows: qHTS assay to identify small molecule agonists of the glucocorticoid receptor (GR) signaling pathway (AID 720691; active = well fitted activation curve with a large enough effect in the signal ratio in the repeat runs, not every such curve was filed as active; the % refers to the signal ratio). In outline: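 HeLa GR-bla reporter line; cells pre-incubated 4 h, compound in DMSO 18 h at 37 C; LiveBLAzer B/G FRET substrate 2 h RT; fluorescence intensity read-out.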
Chain of Glucocorticoid receptor (Homo sapiens) (P04150 whole entry, looked up): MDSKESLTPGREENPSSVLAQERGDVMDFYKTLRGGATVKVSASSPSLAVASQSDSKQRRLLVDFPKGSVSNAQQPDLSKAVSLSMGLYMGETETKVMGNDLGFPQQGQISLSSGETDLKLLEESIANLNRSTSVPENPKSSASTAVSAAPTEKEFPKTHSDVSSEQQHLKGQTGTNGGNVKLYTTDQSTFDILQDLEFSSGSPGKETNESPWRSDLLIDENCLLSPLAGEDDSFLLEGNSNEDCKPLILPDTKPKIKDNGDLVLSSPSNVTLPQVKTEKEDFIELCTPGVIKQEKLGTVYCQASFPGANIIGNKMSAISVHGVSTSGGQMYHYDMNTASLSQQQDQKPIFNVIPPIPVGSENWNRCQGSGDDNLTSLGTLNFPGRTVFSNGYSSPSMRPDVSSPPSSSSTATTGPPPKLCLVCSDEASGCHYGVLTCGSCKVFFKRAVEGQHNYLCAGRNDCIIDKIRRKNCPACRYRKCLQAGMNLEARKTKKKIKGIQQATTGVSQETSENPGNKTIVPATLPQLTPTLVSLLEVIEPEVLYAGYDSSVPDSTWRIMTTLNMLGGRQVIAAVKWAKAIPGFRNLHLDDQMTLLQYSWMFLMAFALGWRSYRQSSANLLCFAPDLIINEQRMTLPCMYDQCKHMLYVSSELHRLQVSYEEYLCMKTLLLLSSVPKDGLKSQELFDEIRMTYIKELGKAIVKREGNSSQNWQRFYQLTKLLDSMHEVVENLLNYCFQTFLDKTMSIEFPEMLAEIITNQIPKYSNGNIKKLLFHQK

The target is the same in assay [19]. The assay is described as follows: qHTS assay to identify small molecule antagonists of the glucocorticoid receptor (GR) signaling pathway (AID 720692; active = well fitted inhibition curve with a large enough effect in the signal ratio in the repeat runs, not every such curve was filed as active; the % refers to the signal ratio). In outline:
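Read-out: beta-lactamase FRET substrate fluorescence, 2 h at room temperature, in HeLa cells stably carrying a GRE-driven bla reporter. Compounds were co-incubated with 5 nM dexamethasone agonist (final) for 18 h at 37 C.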

A short description of assay [20]: qHTS assay for small molecule disruptors of the mitochondrial membrane potential (AID 720635). The gist of the method: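 HepG2 cells exposed to compound 1 hr at 37C, then Mito-MPS dye 30 min. Ratio read of aggregate (540/590 nm) versus monomer (490/535 nm) fluorescence.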

Regarding `CN(C)CCOC(c1ccc(Cl)cc1)c1ccccn1` (centres undefined), the Potency result in assay [1], in assay [2], in assay [3], in assay [4], in assay [8] and in [11] was “inactive” each time. In addition, the Potency result in assay [15], in [17], in [18] and in assay [19] was “inactive” throughout. Further, in assay [5], the Potency was 5.31 µM (active). The result in assay [6], in assay [7], in [9], in assay [10], in assay [12] and in assay [13] was inactive. In addition, the result in assay [14] and in assay [16] was inactive.
Turning to `CCC(C)OC(=O)N1CCCCC1CCO` (centres undefined), the Potency entry in assay [1], in assay [2], in assay [3], in [4], in [5] and in [8] was “inactive” in each case. In addition, the Potency entry in [11], in [15] and in assay [17] was “inactive” each time. The compound was called inactive in assay [6], in [7], in [9], in [10], in assay [12] and in assay [13]. In addition, the call in [14] and in [16] was inactive.
For `CCc1cc(S(=O)(=O)O)c2cc(C(C)C)cccc1-2`, the Potency result in assay [1], in assay [2], in assay [3], in assay [4], in [5] and in assay [8] was “inactive” in each case. The Potency entry in assay [11], in assay [15], in assay [17], in assay [18] and in [19] was “inactive” each time. Moreover, the outcome in assay [6], in assay [7], in assay [9], in assay [10], in assay [12] and in assay [13] was inactive. Moreover, the outcome in assay [14] and in assay [16] was inactive.
In the case of `COCCOC(=O)CC#N`, the Potency entry in [1], in assay [2], in assay [3], in [4], in assay [5] and in assay [8] was “inactive” each time. Further, the Potency entry in assay [11], in assay [15], in assay [17] and in assay [18] was “inactive” each time. The outcome in assay [6], in assay [7], in assay [9], in assay [10], in assay [12] and in [13] was inactive. The compound was classed as inactive in assay [14] and in assay [16].
In the case of `CCCCCCOC(=O)c1ccccc1O`, the Potency entry in assay [1], in assay [2], in assay [3], in [4], in assay [5] and in assay [8] was “inactive” in each case. The Potency result in assay [11], in assay [15], in assay [17], in [18] and in assay [19] was “inactive” each time. Moreover, the call in assay [6], in assay [7], in [9], in [10], in [12] and in assay [13] was inactive. In addition, the result in [14] and in [16] was inactive.
Take `CC(=O)CCc1ccc(O)cc1`: the Potency result in assay [1], in [2], in assay [4], in assay [8], in [11] and in [15] was “inactive” in each case. Also, the Potency entry in assay [17] and in [18] was “inactive” in each case. Further, the compound was classed as inactive in assay [6], in [7], in assay [9], in [10], in assay [12] and in [13]. Moreover, the result in assay [14] and in assay [16] was inactive.
For `C=CCSCC1Nc2cc(Cl)c(S(N)(=O)=O)cc2S(=O)(=O)N1` (centres undefined), the Potency entry in assay [1], in assay [2], in assay [4], in assay [5], in assay [20] and in assay [8] was “inactive” throughout. The Potency entry in [11], in assay [15], in assay [17], in assay [18] and in assay [19] was “inactive” in each case. Further, the outcome in [6], in [7], in assay [9], in [10], in assay [12] and in [13] was inactive. The result in assay [14] and in assay [16] was inactive.
As to `CCCCOCC(C)OCC(C)O` (centres undefined), the Potency result in [2], in [3], in assay [4], in assay [5], in assay [20] and in [8] was “inactive” each time. The Potency result in assay [11], in assay [15] and in assay [17] was “inactive” each time. Besides, the compound was called inactive in assay [6], in assay [7], in assay [9], in assay [10], in assay [12] and in [13]. The result in [14] and in assay [16] was inactive.
